# Results reported in paper PMC4336329 (PLoS ONE, 2015).
# Out of some 310,000 compounds screened, about 14,000 (4.5%) showed an effect of 50% or more. Effects have a minus sign here. Shown is part of a subset that was picked to be rich in strong results.
# Biological target: human ether-à-go-go-related gene (hERG) potassium channel (human, UniProt Q12809)
# Experiment: primary screen, population patch clamp on CHO cells stably expressing hERG; higher = less effect of the substance
# 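Note: peak tail current of the secondary pulse compared with the same well before compound.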
# Sequence of human ether-à-go-go-related gene (hERG) potassium channel (Q12809 whole entry, looked up): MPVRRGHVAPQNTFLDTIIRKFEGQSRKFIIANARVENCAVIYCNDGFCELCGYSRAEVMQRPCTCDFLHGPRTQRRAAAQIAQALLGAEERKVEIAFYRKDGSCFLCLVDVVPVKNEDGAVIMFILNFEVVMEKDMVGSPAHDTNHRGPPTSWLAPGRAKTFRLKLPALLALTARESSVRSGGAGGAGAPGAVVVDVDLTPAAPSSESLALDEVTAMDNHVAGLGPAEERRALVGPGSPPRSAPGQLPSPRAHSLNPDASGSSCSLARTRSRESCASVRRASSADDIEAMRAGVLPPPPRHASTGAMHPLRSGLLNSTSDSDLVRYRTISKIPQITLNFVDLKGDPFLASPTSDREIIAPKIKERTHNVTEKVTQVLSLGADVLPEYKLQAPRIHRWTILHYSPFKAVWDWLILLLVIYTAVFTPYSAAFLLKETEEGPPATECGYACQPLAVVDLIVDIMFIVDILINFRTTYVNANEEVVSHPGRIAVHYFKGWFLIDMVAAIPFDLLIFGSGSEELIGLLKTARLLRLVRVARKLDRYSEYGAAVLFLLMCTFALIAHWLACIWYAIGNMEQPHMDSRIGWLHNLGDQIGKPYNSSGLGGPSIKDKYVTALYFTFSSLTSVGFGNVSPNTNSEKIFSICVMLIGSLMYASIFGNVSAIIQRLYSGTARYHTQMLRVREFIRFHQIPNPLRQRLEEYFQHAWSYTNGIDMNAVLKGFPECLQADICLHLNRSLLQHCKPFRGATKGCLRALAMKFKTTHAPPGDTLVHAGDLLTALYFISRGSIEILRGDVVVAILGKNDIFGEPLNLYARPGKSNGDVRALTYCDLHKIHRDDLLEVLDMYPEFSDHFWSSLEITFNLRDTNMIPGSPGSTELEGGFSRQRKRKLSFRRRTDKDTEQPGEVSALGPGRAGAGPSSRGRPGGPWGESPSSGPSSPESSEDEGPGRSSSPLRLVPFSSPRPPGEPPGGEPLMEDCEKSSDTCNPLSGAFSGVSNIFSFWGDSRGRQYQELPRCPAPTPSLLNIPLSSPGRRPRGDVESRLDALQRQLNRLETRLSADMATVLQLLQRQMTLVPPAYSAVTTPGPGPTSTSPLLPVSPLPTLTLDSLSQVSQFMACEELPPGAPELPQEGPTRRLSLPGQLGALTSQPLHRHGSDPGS
row,Structure (SMILES),"hERG current change (%, negative = inhibition) at 10uM [%]"
1,C=CCN1C(=O)c2ccccc2C1(O)Cc1ccccc1 (stereo not shown),16.5
2,CC(OC(=O)/C=C/c1ccc2ccccc2n1)C(=O)Nc1ccc(S(N)(=O)=O)cc1 (stereo not shown),19.1
3,O=C(N=Nc1c(O)[nH]c2ccccc12)c1ccc2c(c1)OCO2,6.09
4,CCc1cccc(C)c1NC(=S)NCc1ccccc1,0.76
5,CCn1c(SCC(=O)Nc2nc(C)c(C)s2)nnc1-c1cccnc1,-26.2
6,CCOC(=O)c1c(CN2CCN(CC#N)CC2)n(C)c2cc(Br)c(OC)cc12,10.9
7,COCCNC(=O)c1c(N)n(-c2cccc(C)c2)c2nc3ccccc3nc12,-24.7
8,CCCOc1ccc(-c2nc(=S)[nH][nH]2)cc1,20.1
9,COc1cc(CNCCNC(=O)c2nonc2N)ccc1OCc1ccc(Cl)cc1.Cl,-74.4
10,CCN(CC)CCCOC(=O)C(OC(C)C)(c1ccccc1)c1ccccc1.Cl,-31.9
11,CC1CN(C)C(C)C/C1=N/Oc1ccccc1[N+](=O)[O-].Cl (stereo not shown),-26.5
12,COc1cccc(CNC(=O)CCCc2nnc3n(C)c(=O)c4sccc4n23)c1,-22.2
13,Cc1ccc(C(CNS(=O)(=O)c2ccc(Br)cc2)N2CCN(C)CC2)cc1 (stereo not shown),-72.4
14,Cc1noc(C)c1S(=O)(=O)N1CCCN(C(=O)/C=C/c2ccccc2F)CC1,-70.9
15,Cc1ccc(S(=O)(=O)NCC(=O)N(c2ccccc2)C(C(=O)NCc2ccccc2)c2ccco2)cc1 (stereo not shown),-6.04
16,COCCNC(=O)c1cc(-c2ccc(OC)c(OC)c2)on1,-1.95
17,O=C(O)c1ccccc1C(=O)Nn1cnnc1,10.6
18,CCN1C(=O)c2ccc(C(=O)Nc3ncc(C)s3)cc2C1=O,6.29
19,O=C(Nc1ccc(CN2CCCCC2)cc1)c1cccc(F)c1,-40
20,CCOC(=O)c1ccc(NC(=S)N(CCCN2CCN(CC)CC2)Cc2cccs2)cc1,-69.1
21,CCOC(=O)N1CCN(c2nc(-c3ccccc3)c3ccccc3n2)CC1,5.1
22,Cc1cccc(NC(=O)CCN2CCN(C/C=C/c3ccccc3)CC2)c1.Cl,-74
23,COc1ccc(N2CCN(C(=O)CNC(=O)Cc3ccc(Cl)cc3)CC2)cc1,-8.38
24,COCCn1c(C)cc(C(=O)CN2C(=O)NC3(CCCCCCC3)C2=O)c1C,-59
25,O=Cc1ccccc1OCCCOc1cccc2cccnc12,-4.59
26,O=C1N/C(=N\N=C\c2cccs2)SC1Cc1ccc(Cl)cc1 (stereo not shown),-8.96
27,CCCCCCNC(=O)c1cc(-c2ccco2)nc2ccccc12,-11.5
28,COc1ccc(-[n+]2c(-c3ccccc3)cc(-c3ccccc3)cc2-c2ccccc2)cc1.[O-][Cl+3]([O-])([O-])[O-],-71.9

row,Structure (SMILES),"hERG current change (%, negative = inhibition) at 10uM [%]"
1,O=[N+]([O-])c1ccc(Sc2n[nH]c(-c3ccco3)n2)nc1,-0.59
2,CCCCCCn1c(N2CCCC2)nc2c1c(=O)n(C)c(=O)n2C,-1.96
3,O=S(=O)(NCCc1csc(-c2ccccc2)n1)c1cccnc1,8.48
4,CC(C)c1nc(CN(C)C(=O)N[C@H](C(=O)N[C@@H](Cc2ccccc2)C[C@H](O)[C@H](Cc2ccccc2)NC(=O)OCc2cncs2)C(C)C)cs1,-24.5
5,COc1cc2c(cc1OC)C(=S)NC1(CCCC1)C2,9.36
6,CC(C)(C)N/N=C/c1cc(Cl)cc([N+](=O)[O-])c1O.Cl,-10.9
7,Cc1ccc(CCN2CC(C(=O)NCc3ccc4c(c3)OCO4)CC2=O)cc1 (stereo not shown),-37.2
8,CC(=O)Nc1ccc2c(c1)nc(CN1CCCC1)n2C,-7.28
9,CCCc1nc2ccccc2c(=O)n1-c1ccc(OC)cc1,9.5
10,Cc1nc2ccccc2nc1OCC(=O)Nc1ccccc1,14.8
11,O=C(O)CC1S/C(=N\N=C/c2ccccc2O)N(c2ccc(O)cc2)C1=O (stereo not shown),9.18
12,COc1ccccc1N1CCN(C(=O)CN2C(=O)c3ccccc3C2=O)CC1,11.9
13,Cc1ccc2nc(N(CCCN(C)C)C(=O)CN3C(=O)c4ccccc4C3=O)sc2c1.Cl,-47.5
14,CS(=O)(=O)N(CC(=O)NCCSCc1c(F)cccc1Cl)c1cccc([N+](=O)[O-])c1,-15.9
15,COc1ccc(N(CC(=O)NC2CC3CCC2C3)S(=O)(=O)c2ccccc2)cc1Cl (stereo not shown),-19.4
16,CCOC(=O)CN1CCC(c2cc(-c3ccc(Cl)cc3)n[nH]2)CC1,-12.5
17,Cc1cc(C)nc(NS(=O)(=O)c2ccc(NC(=O)c3ccc4c(c3)OCO4)cc2)n1,-0.197
18,Cc1ccc(OCCC(=O)OCC(=O)Nc2ccc3[nH]c(=O)[nH]c3c2)cc1,-20.3
19,O=C(COc1ccc(/C=C\[N+](=O)[O-])cc1)N1CCOCC1,-17.7
20,c1ccc(C2=Nn3c(nnc3-c3ccco3)SC2)cc1,-25.9
21,CC(C)NC(=O)C(Cc1ccccc1)N1C(=O)c2ccccc2C1=O (stereo not shown),-4.63
22,Br.Cc1ccc(Cn2c(=N)n(CC(=O)c3ccccc3)c3ccccc32)cc1,-72.2
23,O=C(NCc1ccc2c(c1)OCO2)c1ccccc1,-4.18
24,COCCn1c(SCC(=O)N2CC(=O)Nc3ccccc32)nc2ccccc21,-2.29
25,CC(=O)Oc1ccc(-c2ccc(C(=O)OCC(=O)N(C)CC(=O)Nc3ccccc3Cl)cc2)cc1,-68.9
26,Cc1cc(C)n2nc(C(=O)OCC(=O)Nc3ccc4c(c3)OCO4)nc2n1,-1.59
27,c1ccc(Oc2cccc(OCCCCN3CCCC3)c2)cc1,-78.3
